The whole screen tested about 52,000 compounds, of which about 4,300 (8.3%) were called active. Many of the other results were omitted from the sample, so actives are more common in it than they were. Unmarked numbers belong to inactive results. No stated cut-off is given here; in the data, active means survival mostly below about 52% (no sharp cut-off); inactive means mostly above about 56%.

In the assay the test system is DeltatarO mutant. Nature of the assay: growth inhibition of S. aureus wild type versus tarO mutant, primary screen, teichoic acid synthesis inhibitors, RN4220, OD600 (AID 463173). As to conditions: OD600, 18 h, active compounds read low, screened at 18.75 µg/mL (by protocol).
For `O=c1ccc2cc(S(=O)(=O)NCc3ccc(Cl)cc3)ccc2[nH]1`, the survival was 91%.
As for `Cc1ccc(C(=O)Nc2ccc3oc(-c4cccnc4)nc3c2)c(Cl)c1`, the figure is 88%.
Turning to `COc1ccc(OC)c(NC(=O)C2=C(C)C(=O)OC23CCCCCC3)c1`, the survival is 131%.
As to `CCOc1ccc(NC(=O)C2CC(=O)N(c3ccc(C(C)C)cc3)C2)cc1` (stereo not given), the survival was 91%.
Turning to `O=S(=O)(c1ccc(Cl)cc1)c1nnn2c1nc(NC1CCCCC1)c1sccc12`, the survival is 41%.
As to `COc1cccc(-c2cc(C(F)(F)F)nc(-n3nc(C)c(Br)c3C)n2)c1`, the survival is 41% (active).
With `CC(=O)Nc1ccc(OC(=O)c2ccco2)cc1` the figure was 71%; with `Cc1ccc(-n2ncc3c(N(C)C)ncnc32)cc1Cl`, 94%.
`Cc1ccc(CSc2cn(CCNC(=O)c3cccs3)c3ccccc23)cc1`: the survival was 58%.
With `O=C(CSc1c2c(nc3ccccc13)CCC2)Nc1ccc(F)cc1F` the figure was 69%; with `CCOc1ccc(N2CC(NC(=O)Cc3cccs3)CC2=O)cc1` (stereo not given), 73%.
With `COc1ccc(NC(=O)c2c(C)oc3ccc(O)c(CN4CCCC4)c23)cc1Cl` the figure was 80%; with `Cc1ccc2c(=O)cc(C(=O)Nc3sc4c(c3C(=O)NCC3CCCO3)CCCC4)oc2c1` (stereo not given), 71%; with `CC1=C(c2ccc(C)c(C)c2)S(=O)(=O)N=C1N1CCC(C(=O)N2CCCCC2)CC1`, 109%.
As for `Oc1ccc(Br)cc1C1CC(c2ccccc2)=NC(c2ccco2)N1` (stereo not given), the figure is 1% (active); as for `O=C(Nc1cc(C(F)(F)F)ccc1Cl)c1cc(S(=O)(=O)NCc2ccccc2)ccc1F`, 55%.
For the compound `O=C(O)c1c(-c2ccccc2)oc2ccc(OCc3ccc(Cl)c(Cl)c3)cc12`, the survival is -1% (active).
With `O=C(Nc1ccc(C(=O)OCc2cc(=O)n3c4c(sc3n2)CCCC4)cc1)c1ccccc1` the figure was 25% (active); with `CC(C)c1noc(-c2ccccc2OCC(=O)Nc2cccc([N+](=O)[O-])c2)n1`, 62%.
As for `COc1ccc(CC2C(=O)Nc3ccc(Br)cc32)cc1OC` (stereo not given), the figure is 82%; as for `COc1ccc(S(=O)(=O)N(CC(=O)Nc2cc(C)cc(C)c2)c2ccc(Cl)cc2)cc1`, 77%; as for `CCOC(=O)C1CCN(C(=O)Cn2c(=O)oc3cc(S(=O)(=O)N4CCC(C)CC4)ccc32)CC1`, 133%.
As for `O=C(Nc1ccccc1F)c1nc(SCc2ccccc2F)ncc1Cl`, the figure is 73%.
As to `COc1ccc(C)cc1NC(=O)CCNS(=O)(=O)c1cccc2nonc12`, the survival was 43% (active).
On to `COc1ccc(C2=CC(c3ccccc3F)n3ncc(C(=O)Nc4ccc(C)cc4)c3N2)cc1` (stereo not given), for which the survival was 107%.
As for `Cc1cc(NC(=O)c2ccccc2Cl)ccc1NC(=O)c1ccccc1`, the figure is 77%; as for `COc1ccc2oc(-c3ccc(C)c(NC(=O)COc4cc(C)cc(C)c4)c3)nc2c1`, 43% (active); as for `CC(C)CCNC(=O)Nc1ccc2c(c1)N(Cc1ccccc1)C(=O)c1ccccc1S2`, 79%.
As for `COC(=O)c1cc2occc2n1CC(=O)Nc1cccc(SC)c1`, the figure is 102%; as for `COc1ccccc1CNC(=O)C1CCN(c2nc3ccc(Cl)cc3[nH]2)CC1`, 25% (active); as for `CCOc1ccc(-c2cc(C(=O)NCCc3ccc(C)cc3)c3ccccc3n2)cc1`, 52% (active).
With `Cc1cc(C)cc(Nc2cc(C(=O)NCc3ccccc3)c3ccccc3n2)c1` the figure was 113%.
With `Cc1c(Cl)cccc1NC(=O)c1ccc(NC(=O)N2CCSc3ncccc32)cc1`, the survival was 72%.
With `O=C(Nc1ccc(CN2CCCCC2)cc1)c1cccnc1Cl` the figure was 71%; with `COc1ccc(NC(=O)/C(C#N)=C/c2ccc(OCc3cc(=O)n4nc(C)sc4n3)cc2)cc1`, 61%.
For the compound `Cc1ccc2c(CNCc3cccs3)c(C(=O)O)n(Cc3ccc(F)cc3)c2c1`, the survival is 82%.
As for `COc1ccc(OCC(=O)Nn2cnnc2)cc1`, the figure is 73%; as for `CCOc1ccc(CC(=O)NCC(c2cccs2)S(=O)(=O)c2ccc(F)c(C)c2)cc1` (stereo not given), 67%.
As for `COc1cc(NC(=O)N2CCN(c3cc(-c4noc(C)n4)ccc3C)CC2)cc(OC)c1OC`, the figure is 55%.
As for `CC(C)c1ccc(NC(=O)C(C)N(c2ccccc2)S(C)(=O)=O)cc1` (stereo not given), the figure is 65%; as for `Cc1c(Cl)cccc1NC(=O)C(=O)NCCc1csc2nc(-c3ccccc3F)nn12`, 6% (active).
In the case of `COCCNC(=O)C(=O)NCC(c1cccnc1)N1CCN(c2ccccc2)CC1` (stereo not given), the survival is 54% (active).
As for `COc1ccc(N2CCN(S(=O)(=O)CCNC(=O)c3ccc(C(F)(F)F)cc3)CC2)cc1`, the figure is 99%; as for `Fc1ccccc1N1CCN(c2ncnc3onc(-c4ccc(Cl)cc4)c23)CC1`, 54% (active).
For the compound `COc1ccc(C2c3c(oc4ccccc4c3=O)C(=O)N2Cc2ccc3c(c2)OCO3)cc1` (stereo not given), the survival is 71%.
With `CSc1ccc(NC(=O)N2C3CCC2CC(O)(c2cccnc2)C3)cc1` (stereo not given) the figure was 79%; with `Cc1cccc(NC(=O)Cn2c(=O)sc3ccccc32)c1`, 109%; with `CCOc1ccccc1NC(=O)c1c(C)cc(C)nc1SCC(=O)c1cccc(OC)c1`, 40% (active).
As for `O=c1c2cnn(-c3ccc(F)cc3)c2ncn1Cc1ccccc1Cl`, the figure is 100%; as for `CC(NC(=O)CN(c1ccc(Cl)cc1Cl)S(=O)(=O)c1ccccc1)c1ccccc1` (stereo not given), 37% (active).
On to `COc1ccc2oc(-c3cccc(NC(=O)c4cc([N+](=O)[O-])ccc4N4CCOCC4)c3)nc2c1`, for which the survival was 49%.
Take `Cc1cc(C)n2nc(-c3ccccc3)cc2n1`: the survival was 97%.
As for `Cc1sc2ncn(CC(=O)N(C)c3ccc(Br)cc3)c(=O)c2c1S(=O)(=O)N1CCC(C)CC1`, the figure is 70%; as for `COCCN(CCOC)C(=O)c1cc2c(=O)n3ccccc3nc2n1C`, 51%.
With `CCOc1ccc(C(=O)/C=C/c2cn(CC(O)CN3CCCCCC3)c3ccccc23)cc1` (stereo not given) the figure was 1% (active); with `Cc1cn2c(=O)cc(COC(=O)c3cccc(NC(=O)COc4ccccc4C)c3)nc2s1`, 85%.
As for `Cc1cc(=O)n(Cc2ccc(F)cc2Cl)c2c1c(C)nn2-c1ccccc1`, the figure is 96%; as for `Fc1cccc(Cl)c1CNc1n[nH]c(-c2ccco2)n1`, 76%; as for `Cc1ccc(OCC(=O)Nc2nnc(S(=O)(=O)N3c4ccccc4CC3C)s2)cc1` (stereo not given), 34% (active).
For the compound `NS(=O)(=O)c1ccc(CCNc2nc3c(-c4cccc(F)c4)nnn3c3ccc(Cl)cc23)cc1`, the survival is 65%.
With `Cc1ccc(OC(C)C(=O)Nc2nonc2-c2ccc(Br)cc2)cc1C` (stereo not given) the figure was 66%; with `CC(C)c1ccc(Nc2c(-c3ccc(N(C)C)cc3)nc3cnccn23)cc1`, 43% (active); with `O=C(c1ccccc1Cl)N(Cc1ccco1)Cc1ccco1`, 60%.
With `COc1cccc(Cn2c(=O)n(Cc3ccccc3)c(=O)c3c2c2cc(OC)ccc2n3C)c1` the figure was 64%.
As for `O=C(Nc1cc2c(cc1C(=O)c1ccccc1Cl)OCCO2)c1ccc(Br)cc1`, the figure is 66%; as for `COc1ccc(OC)c(NC(=O)c2cn3c4c(ccc(Cl)c4c2=O)OC(C)C3)c1` (stereo not given), 87%; as for `CCOc1ccccc1CNC(=O)CC(C)n1ccc(C)n1` (stereo not given), 77%.
As to `O=C(C1CCCN(S(=O)(=O)c2cccc3nsnc23)C1)N1CCN(c2ccccc2)CC1` (stereo not given), the survival is 79%.
As for `Cc1ccc(CNC(=O)CN(c2cc(C)cc(C)c2)S(=O)(=O)c2c(C)[nH]c(=O)[nH]c2=O)cc1`, the figure is 91%.
As for `CCOC(=O)c1ccc(CN(Cc2ccccc2C)S(=O)(=O)c2ccc(C(C)(C)C)cc2)cc1`, the figure is 83%.
As for `CCn1c(=O)cc(OCC(=O)N2CCN(c3ccc(OC)cc3)CC2)c2ccccc21`, the figure is 71%; as for `Cc1ccc(C(=O)N/C(=C/c2ccccc2)C(=O)NCc2ccco2)cc1`, 95%.
As for `CC1CCC(NC(=O)c2ccc(CSc3nc4ccncc4n3Cc3ccc(F)cc3)cc2)CC1` (stereo not given), the survival was 59%.
As for `Cc1ccc(-n2nnnc2CNC(=O)c2ccc(F)cc2)cc1C`, the figure is 106%.
With `CCN(C(=O)CSc1nc(-c2ccc(C(C)C)cc2)no1)c1cccc(C)c1` the figure was 84%; with `Cc1ccc2c(c1)-c1c(cnn1CC(=O)N1CCN(c3cccc(C(F)(F)F)c3)CC1)CO2`, 50%; with `Cc1ccc(CNC(=O)c2ccc(N3Cc4ccccc4Oc4ncccc43)s2)cc1`, 81%.
With `Cc1nn(C)c2c1c(-c1ccccc1)cc(=O)n2Cc1ccccc1Cl` the figure was 88%; with `Cc1ccc(Nc2nc3ccccc3nc2-n2nc(C)cc2C)c(Cl)c1`, 70%.
As for `COc1cccc(CNc2ccc3c(c2)ncn3C)c1OC`, the survival is 122%.
Take `O=S(=O)(c1ccc(Cl)cc1)c1nnn2c1nc(NCc1ccc3c(c1)OCO3)c1sccc12`: the survival is 69%.
As for `Cc1ccc(N(Cc2cccs2)C(=O)c2ccc(OC(C)C)cc2)cc1`, the figure is 95%; as for `CCc1ccc(C(=O)CC2(O)C(=O)N(C(C)C)c3ccccc32)cc1` (stereo not given), 79%; as for `COc1ccc(Cc2nc3ccccc3n2Cc2ccccc2C)cc1`, -3% (active).
With `O=C(NCCCc1nc2ccccc2n1Cc1ccc(Cl)cc1Cl)c1ccco1` the figure was 58%; with `CC(=O)c1ccc(N2CCN(S(=O)(=O)c3c(C)nc4sc(C)cn4c3=O)CC2)cc1`, 75%; with `COc1cc(NS(=O)(=O)c2ccc3c(c2)CC(=O)N3)cc(OC)c1OC`, 74%.
As for `COc1ccc(-c2csc(-c3c(N)c(C(=O)c4ccc(OC)c(OC)c4)n4ccccc34)n2)cc1`, the survival is 75%.
As for `CC(=O)c1ccc(N2CCN(c3ncnc4c3c(-c3ccccc3)cn4-c3ccc(Cl)cc3)CC2)cc1`, the figure is 91%; as for `Cc1ccc(NCc2cccn2-c2nnc(N3CCCCCC3)s2)cc1`, 78%.
